The source of these data is PubChem BioAssay AID624331 (National Center for Advancing Translational Sciences (NCATS), 2012).

Inconclusive results are not listed. A call without a number means that no potency is given here. Calls of active or inactive are those of the source. Calls follow the shape of the dose curve; as a rule, active = well fitted activation curve with a large enough effect; inconclusive = small, poorly fitted or top-dose-only effect; inactive = no such curve, though single readings can be large or run the other way.
Potency is read from the fitted curve at half-maximal effect.

This assay in a line: qHTS assay for re-activators of p53 using a Luc reporter: Hit Validation with no p53 Expressed. The following applies: p53-null cells, luciferase reporter counter-screen; series mostly up to 46.1 µM. The procedure, abridged: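 Counter-screen of primary hits in a cell line not transfected with p53, in Opti-MEM with 10% FBS; compounds at several concentrations (10 mM stock, 1:5; top 46.1 µM in well), 24 h at 37 deg C, 5% CO2. Luminescence read after 10 min with Amplite reagent.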
For orientation: Quantitative high-throughput screening tests each substance at several concentrations.
`CC1(C)Oc2ccc(NC(=O)C3COc4ccccc4O3)cc2O1` (centres undefined): the Potency entry was “inactive”. Under `CCOc1ccc2c(c1)C(=NNC(=O)c1ccncc1)c1cc(OCC)ccc1-2` stands “inactive”. Regarding `Cc1ccc(NC(=O)NC(=O)CN2CCC(C(N)=O)CC2)c(C)c1`, the Potency entry was “inactive”. Take `COc1cccc(/C=N/Nc2cc(-n3nc(C)cc3-c3ccccc3)ncn2)c1O`: the Potency result was “inactive”. With `Cc1ccnc(NC(=O)/C=C/c2cccs2)c1`, the Potency entry is “inactive”. On to `CC(C)(C)c1nnc(SCC(=O)c2ccccc2)n(N)c1=O`, for which the Potency result is “inactive”. Regarding `Cc1ccc2oc(C(=O)Nc3cc(C)on3)c(C)c2c1`, the Potency is 9.2 µM (active). The value for `O=C(C1CCCN1S(=O)(=O)c1ccc(Cl)cc1)N1CCOCC1` (centres undefined) was “inactive”; that for `CC(=O)Nc1ccc(Nc2cc(C)nc3c(-c4ccccc4)cnn23)cc1` was “inactive”; that for `Nc1c(C(=O)c2ccc(Br)cc2)oc2ccccc12` was “inactive”.

In the case of `O=C(/C=C/Nc1ccccc1C(=O)O)c1cccs1`, the Potency result was “inactive”. For the compound `Cc1ccsc1/C=C1\CCc2ccccc2C1=O`, the Potency entry was “inactive”.

For the compound `Cc1cccc(NC(=O)c2ccccn2)c1C`, the Potency entry was “inactive”.

As for `O=C(c1cccs1)c1coc2ccc(O)cc12`, the Potency entry is “inactive”. `Cc1occc1C(=O)NN=C1C2CC3CC(C2)CC1C3`: the Potency entry was “inactive”. The value for `Cc1ccc(OCCN2CCOCC2)cc1C` was “inactive”; that for `Cc1c(C(=O)N2CCc3ccccc32)oc2c1C(=O)CC(C)(C)C2` was “inactive”; that for `Cc1ccc(N2C(=O)c3ccccc3C2C(=O)c2cc(C)ccc2O)cc1` (centres undefined) was “inactive”. Under `O=C(NNC1=C(C(=O)C(F)(F)F)CCC1)c1cccc(O)c1` stands “inactive”; under `Cc1ccc(C(=O)c2cc([N+](=O)[O-])ccc2N2CCCCC2)cc1C`, “inactive”; under `CC(C)C(=O)Nc1ccc(-c2nc3cccnc3o2)cc1`, “inactive”. Consider `COc1ccc(/C(C)=N/Nc2nccnc2Cl)cc1`, for which the Potency result is “inactive”. As for `NNc1nc(NCc2ccccc2)nc(N2CCOCC2)n1`, the Potency entry was “inactive”. Turning to `COc1cc(N=c2c([N+](=O)[O-])nn(-c3ccc4c(c3)OCCO4)n2O)cc(OC)c1`, the Potency result is “inactive”.

As to `COc1ccc(-n2cc(-c3ccccc3)[nH]c2=S)cc1`, the Potency result is “inactive”.

On to `COc1ccc(-n2nc([N+](=O)[O-])c(=NCc3ccco3)n2O)cc1`, for which the Potency entry was “inactive”.

For the compound `COCCn1c(C)cc(C(=O)CSc2nc3ccccc3s2)c1C`, the Potency result was “inactive”.

For the compound `CCOC(=O)C1CCN(S(=O)(=O)Cc2ccccc2)C1=O` (centres undefined), the Potency entry is “inactive”.

With `O=C(CNS(=O)(=O)c1cccc(Cl)c1)Nc1ccc(-c2nc3ccccc3s2)cc1`, the Potency entry is “inactive”. Take `Cc1ccc(S(=O)(=O)CNC(=O)c2ccccc2)cc1`: the Potency entry was “inactive”. For `CCOC(=O)c1c(C)[nH]c(C(=O)CSc2ccccc2)c1C`, the Potency entry was “inactive”. With `Cc1cc(C(=O)COc2ncnc3sccc23)c(C)n1C1CC1`, the Potency entry was “inactive”. As for `COc1ccc(-c2cc3ccc(F)cc3cn2)cc1`, the Potency result was “inactive”. On to `CCC(C)C(=O)N1CCc2cc(-c3csc(N)n3)ccc21` (centres undefined), for which the Potency result was “inactive”.

In the case of `COc1cc(/C=N/Nc2nc3ccccc3s2)ccc1OC(=O)c1ccccc1F`, the Potency entry was “inactive”.

With `CCOc1ccc(/C=N/NC(=O)CN2CCSCC2)cc1`, the Potency entry was “inactive”. As to `COc1cc(NC(=O)CN2CCCCC2)c(C)cc1[N+](=O)[O-]`, the Potency result was “inactive”. As for `COc1cc(C(=O)NCC(=O)Nc2c(C)cccc2C)ccc1OCc1ccccc1`, the Potency result was “inactive”. `CCCCNC(=S)N(Cc1c(C)noc1C)c1ccccc1`: the Potency entry was “inactive”.
